Most compounds without a hit are left out; they make up all but 7.5% or so of the library.
NPC1 prom act: NPC1 promoter activation; Huh7 NPC1 promoter luciferase reporter, 24 h; Potency, µM (top dose mostly 9.22 µM), for inactives: top-dose activation, hits mostly activators; actives 2.4% (n = 320,000); further: % of control where 0% means no effect; nearly all actives have a fitted effect of over 60% in size
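In 1536-well qHTS, Huh7 cells harboring an NPC1 promoter–luciferase construct received compound for 24 h; activation was quantified by luminescence following luciferase reagent addition.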
SMN2 splice up: increases expression of the SMN2 splice variant; Potency, µM (doses to about 46.1 µM), for inactives: at the highest dose activity change, positive = activation, hits mostly activators; HEK293 SMN2-luciferase splicing reporter, luminescence, 30-36 h; actives 2.8% (n = 210,000); further: % of control where 0% means no effect; nearly all actives have a fitted effect of over 55% in size
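HEK293 cells carry an SMN2 […]–luciferase reporter in which exon 7 inclusion puts luciferase in frame. Cells were plated 10-12 h before compound addition, then incubated 30-36 h at 37C. ONE-Glo luminescence was read; sodium butyrate at 4.5 mM final served as control.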
FLuc counter: firefly luciferase modulation, counter-screen for miR-21 project | purified FLuc, Km substrates, luminescence inhibition | Potency, µM (doses to about 57.5 µM), inactives show at the top dose activity change, negative = inhibition, hits mostly inhibitors | actives 6.9% (n = 360,000) | AID 588342;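 further: plate controls were vehicle for no effect and reference inhibitor for full effect; nearly all actives have a fitted effect of over 55% in size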
Target sequence (P08659 whole entry, looked up): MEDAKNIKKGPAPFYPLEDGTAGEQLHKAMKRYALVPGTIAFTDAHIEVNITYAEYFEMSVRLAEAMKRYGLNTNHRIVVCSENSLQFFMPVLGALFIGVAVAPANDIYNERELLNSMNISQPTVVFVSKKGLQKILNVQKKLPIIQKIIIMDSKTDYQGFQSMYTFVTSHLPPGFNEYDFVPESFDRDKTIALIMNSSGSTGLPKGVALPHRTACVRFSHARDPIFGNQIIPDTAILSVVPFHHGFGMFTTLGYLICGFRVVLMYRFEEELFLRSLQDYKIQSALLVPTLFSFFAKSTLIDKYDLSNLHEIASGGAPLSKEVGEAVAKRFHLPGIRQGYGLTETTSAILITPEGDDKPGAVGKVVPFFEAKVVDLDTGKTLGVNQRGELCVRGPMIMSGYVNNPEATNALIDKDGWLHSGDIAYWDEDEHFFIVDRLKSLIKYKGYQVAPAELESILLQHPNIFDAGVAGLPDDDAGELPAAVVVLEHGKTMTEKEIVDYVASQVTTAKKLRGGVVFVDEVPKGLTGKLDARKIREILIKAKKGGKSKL
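Purified P. pyralis luciferase (10nM final) with 10uM D-luciferin and 10uM ATP (Km levels) in 50mM Tris acetate pH 7.5, 10mM Mg acetate, 0.01% Tween-20, 0.05% BSA; qHTS 6-point titration, ~60 µM downward; luminescence read.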
Rab9 prom act: activates the Rab9 promoter; Potency, µM (doses to about 9.22 µM), for inactives: at the highest dose activation, negative = inhibition, actives largely listed as activators; AID 485297; Huh7 Rab9 promoter-luciferase reporter, luminescence, 24 h; actives 2.8% (n = 320,000); further: % of control where 0% means no effect; nearly all actives have a fitted effect of over 60% in size
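Luciferase signal after 10 min detection reagent at ambient indicates Rab9 promoter upregulation; stably transfected Huh7 cells were treated 24 h with compound in DMSO at 37 °C, 5% CO2.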
KinaseGlo FLuc: blocks Kinase-Glo luciferase, a counter-screen artifact; Kinase-Glo luciferase, ATP luminescence, 8 min; actives 0.28% (n = 200,000); Potency, µM (highest dose often 38.3 µM), for the others: top-dose activity change, negative = inhibition, usual class: inhibitors; further: on the % scale 0 is the no-effect control and ±100 the full control effect; nearly all actives have a fitted effect of over 60% in size
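Compounds were added to a substrate mix at pH 7.2 (50 mM imidazole, 10 uM ATP, within the enzyme's linear range), followed by Kinase-Glo detection reagent; luminescence was measured after 8 minutes at ambient temperature.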
ELG1 genotoxic: induces genotoxicity in HEK293T cells with luciferase-tagged ELG1 | HEK293T ELG1-luciferase reporter, luminescence, 16 h | Potency, µM (highest dose often 46 µM), for inactives: at the highest dose activity change, positive = activation, most hits filed as activators | actives 1.3% (n = 330,000); further: % of control where 0% means no effect; nearly all actives have a fitted effect of over 60% in size
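ELG1-luciferase HEK293T cells, 2,000/well; compound pinned in; 16 hr, 37 °C, 5% CO2; ONE-Glo, 30 min RT; luminescence on CCD imager.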
* marks the source's active call; other numbers are inactive results; [ ] = dose if it differs, or a comment. The call rests on the fitted dose curve; in most records, active means well fitted curve in the direction sought with a large enough effect; inconclusive means small, poorly fitted or top-dose-only effect, or another doubt; inactive means no such curve, though single readings can be large; an effect the other way counts as inactive or inconclusive. Potency means the concentration at half of the fitted maximal effect.

What do the screens show for `COc1ccccc1OCCCn1cc(C(=O)c2ccco2)c2ccccc21`?
NPC1 prom act: inconclusive; SMN2 splice up: -52%; FLuc counter: 17µM*; Rab9 prom act: 29%; KinaseGlo FLuc: 8%; ELG1 genotoxic: -18%

How did C=CCNC(=S)Nc1ccc(OC(=O)Nc2ccc(Cl)c(Cl)c2)cc1 do in these assays?
NPC1 prom act: -7%; FLuc counter: -17%; Rab9 prom act: -3%; ELG1 genotoxic: -10%

What do the screens show for `O=C(COC(=O)Cc1ccccc1)Nc1ccc(SC(F)F)cc1`?
NPC1 prom act: -6%; SMN2 splice up: 14%; FLuc counter: 19µM*; Rab9 prom act: -5%; KinaseGlo FLuc: -1%; ELG1 genotoxic: 3%

What do the screens show for `COc1ccc(OC)c(N2C(=O)/C(=C/c3ccco3)C(=O)NC2=S)c1`?
NPC1 prom act: -4%; FLuc counter: inconclusive; Rab9 prom act: 21%; ELG1 genotoxic: -5%

Results for O=C1NC(=S)N(c2ccc(F)cc2)C(=O)/C1=C\c1ccoc1 ?
NPC1 prom act: -1%; FLuc counter: 24µM*; Rab9 prom act: -6%; ELG1 genotoxic: 0%

How did COc1cc(N2CCOCC2)ccc1/C=C1\C(=O)NC(=O)N(Cc2ccc3c(c2)OCO3)C1=O do in these assays?
NPC1 prom act: -6%; SMN2 splice up: 4%; FLuc counter: 17µM*; Rab9 prom act: -6%; KinaseGlo FLuc: -2%; ELG1 genotoxic: 1%

Results for CN1C(=O)/C(=C/c2ccc(Cl)s2)C(=O)NC1=S ?
NPC1 prom act: 0%; FLuc counter: inconclusive; Rab9 prom act: 6%; ELG1 genotoxic: 17%

Results for NC(=O)c1ccc(N=Nc2c(O)[nH]c(=O)[nH]c2=O)cc1 ?
NPC1 prom act: -6%; SMN2 splice up: 11%; FLuc counter: -1%; Rab9 prom act: 0%; KinaseGlo FLuc: 2%; ELG1 genotoxic: 4%

What do the screens show for `O=C(Nc1ccc2c(c1)OCO2)c1cccn(Cc2ccccc2)c1=O`?
FLuc counter: 17µM*

How did COc1ccc(Cl)cc1N=Cc1c(O)n(C)c(=O)n(C)c1=O do in these assays?
NPC1 prom act: -2%; FLuc counter: 1%; Rab9 prom act: 1%; ELG1 genotoxic: 2%

Results for CCOc1ccc(OC(=O)c2ccc3c(=O)n4c(nc3c2)CCC4)cc1 ?
NPC1 prom act: -1%; FLuc counter: 12µM*; Rab9 prom act: -3%; ELG1 genotoxic: -4%

How did CCCOC(=O)c1ccc(OC(=O)c2ccco2)cc1 do in these assays?
NPC1 prom act: 0%; SMN2 splice up: 4%; FLuc counter: inconclusive; Rab9 prom act: -1%; KinaseGlo FLuc: -7%; ELG1 genotoxic: 2%

Results for CN(C)c1ccc(CCN2CCOCC2)cc1 ?
NPC1 prom act: 3%; FLuc counter: 17µM*; Rab9 prom act: 1%; ELG1 genotoxic: inconclusive

How did O=C1NC(=O)N(c2ccccc2)C(=O)/C1=C/C=C/c1ccco1 do in these assays?
NPC1 prom act: 17%; FLuc counter: inconclusive; Rab9 prom act: 14%; ELG1 genotoxic: 15%

What do the screens show for `Cc1ccc2nc3c(cc2c1)CC1(C(=O)N(C)C(=O)N(C)C1=O)C1CCCCN31` (stereo not drawn)?
NPC1 prom act: inconclusive; SMN2 splice up: inconclusive; FLuc counter: 5.4µM*; Rab9 prom act: 27%; KinaseGlo FLuc: -2%; ELG1 genotoxic: inconclusive

What do the screens show for `CN1C(=O)C(=Cc2ccc(Sc3ccccc3)o2)C(=O)N(C)C1=O`?
NPC1 prom act: -3%; SMN2 splice up: -2%; FLuc counter: inconclusive; Rab9 prom act: -5%; KinaseGlo FLuc: -2%; ELG1 genotoxic: 13%

How did CCCSC(=O)Cl do in these assays?
SMN2 splice up: 1%

What do the screens show for `C=C(C)c1ccccc1` (tested in a mixture with another compound)?
SMN2 splice up: -5%[9.22 µM]; KinaseGlo FLuc: -2%[7.66 µM]

What do the screens show for `COc1ccc(C(C)=O)cc1CC(C(=O)c1ccc(Br)cc1)N(C)C` (stereo not drawn)?
NPC1 prom act: -3%; SMN2 splice up: -6%; FLuc counter: 3%; Rab9 prom act: 2%; KinaseGlo FLuc: 3%; ELG1 genotoxic: -3%

Results for Cc1ccc(OCCOc2cccc(C=C3C(=O)NC(=O)NC3=O)c2)c(C)c1 ?
NPC1 prom act: 0.089µM*; FLuc counter: 7.6µM*; Rab9 prom act: 0.13µM*; ELG1 genotoxic: inconclusive

How did Cc1c([C@@H](C)C2NC[C@H](C)C[C@@H]2O)ccc2c1C[C@@H]1[C@H]2CC=C2C[C@@H](O)CC[C@@]21C (stereo partly drawn) do in these assays?
SMN2 splice up: -26%[9.22 µM]; KinaseGlo FLuc: -4%[7.66 µM]

What do the screens show for `O=c1[nH]c(O)c(N=Nc2ccc(SC(F)F)cc2)c(=O)[nH]1`?
NPC1 prom act: 23%; FLuc counter: 2.4µM*; Rab9 prom act: inconclusive; ELG1 genotoxic: 14%

What do the screens show for `O=C1NC(=O)N(Cc2ccccc2Cl)C(=O)/C1=C/c1cccs1`?
NPC1 prom act: -7%; SMN2 splice up: -11%; FLuc counter: 15µM*; Rab9 prom act: -4%; KinaseGlo FLuc: 6%; ELG1 genotoxic: inconclusive

How did Cc1ccc(Cn2cccc(C(=O)Nc3ccc4c(c3)OCO4)c2=O)cc1 do in these assays?
FLuc counter: -17%

Results for Cc1cc(C)cc(N2C(=O)NC(=O)/C(=C/c3cccn3-c3ccc(Cl)cc3)C2=O)c1 ?
NPC1 prom act: 7%; SMN2 splice up: 14%; FLuc counter: 0%; Rab9 prom act: 2%; KinaseGlo FLuc: 1%; ELG1 genotoxic: -16%

What do the screens show for `Cc1ccc(N2C(=O)NC(=O)/C(=C/c3ccc(-c4ccc(C(=O)O)c(Cl)c4)o3)C2=O)cc1`?
NPC1 prom act: -3%; SMN2 splice up: 6%; FLuc counter: 11µM*; Rab9 prom act: -2%; KinaseGlo FLuc: -1%; ELG1 genotoxic: -11%

What do the screens show for `O=C(C[C@H](c1ccccc1)c1c(O)c2ccccc2oc1=O)c1ccccc1`?
SMN2 splice up: -4%[9.22 µM]; KinaseGlo FLuc: -4%[7.66 µM]

How did O=C(c1cc(-c2ccccc2)on1)N1CCC2(CC1)OCCO2 do in these assays?
NPC1 prom act: inconclusive; SMN2 splice up: 18µM*; FLuc counter: 15µM*; Rab9 prom act: 4µM*; KinaseGlo FLuc: -1%; ELG1 genotoxic: inconclusive

How did NCCP(=O)(O)O do in these assays?
SMN2 splice up: 3%[9.22 µM]; KinaseGlo FLuc: -2%[7.66 µM]

Results for CC1(C)[C@@H]2CC[C@]1(C)CN(CCC[N+](C)(C)C)C2 ?
SMN2 splice up: -1%[9.22 µM]; KinaseGlo FLuc: -4%[7.66 µM]

What do the screens show for `O=C(c1cc(-c2cccc(Cl)c2)on1)N1CCOCC1`?
NPC1 prom act: 2.8µM*; FLuc counter: 13µM*; Rab9 prom act: 3.2µM*; ELG1 genotoxic: 23µM*

Results for CC(=O)[O-].CC(=O)[O-].O.O.O.[Pb+2] ?
SMN2 splice up: 2%

How did N#Cc1cc2c(nc1SCC(=O)Nc1cccc(F)c1)C1CCN2CC1 do in these assays?
SMN2 splice up: 6.3µM*; FLuc counter: -7%

What do the screens show for `CNC(=O)Oc1ccc(-c2cn3cc(C)ccc3n2)cc1`?
NPC1 prom act: 0.35µM*; SMN2 splice up: 1.8µM*; FLuc counter: 0.34µM*; Rab9 prom act: 0.32µM*; KinaseGlo FLuc: inconclusive; ELG1 genotoxic: inconclusive

What do the screens show for `Cc1ccc(-n2sc3ccccc3c2=O)cc1`?
NPC1 prom act: inconclusive; SMN2 splice up: inconclusive; FLuc counter: 4.8µM*; Rab9 prom act: inconclusive; KinaseGlo FLuc: -13%; ELG1 genotoxic: inconclusive

How did CCSCC[C@H](N)C(=O)O do in these assays?
SMN2 splice up: -2%[9.22 µM]; KinaseGlo FLuc: -2%[7.66 µM]

Screening data (PubChem)
